19 compounds from ChEMBL document CHEMBL2218924, “A broad activity screen in support of a chemogenomic map for kinase signalling research and drug discovery” (Biochem J, 2013) can be followed below.

What is called residual activity is the signal under treatment as a percentage of the control signal.

Experiment [1] deals with Fibroblast growth factor receptor 3 (Homo sapiens) (UniProt P22607). The settings on record: at 1 µM.
Experiment [2] shares this target. The note with it: at 10 µM.
Experiment [3] has as its target Tyrosine-protein kinase Fer (Homo sapiens) (UniProt P16591). The note with it: at 10 µM.
The target of experiment [4] is Tyrosine-protein kinase Fes/Fps (Homo sapiens) (UniProt P07332). The settings on record: at 10 µM.
Tyrosine-protein kinase Fes/Fps (Homo sapiens), sequence (P07332 whole entry): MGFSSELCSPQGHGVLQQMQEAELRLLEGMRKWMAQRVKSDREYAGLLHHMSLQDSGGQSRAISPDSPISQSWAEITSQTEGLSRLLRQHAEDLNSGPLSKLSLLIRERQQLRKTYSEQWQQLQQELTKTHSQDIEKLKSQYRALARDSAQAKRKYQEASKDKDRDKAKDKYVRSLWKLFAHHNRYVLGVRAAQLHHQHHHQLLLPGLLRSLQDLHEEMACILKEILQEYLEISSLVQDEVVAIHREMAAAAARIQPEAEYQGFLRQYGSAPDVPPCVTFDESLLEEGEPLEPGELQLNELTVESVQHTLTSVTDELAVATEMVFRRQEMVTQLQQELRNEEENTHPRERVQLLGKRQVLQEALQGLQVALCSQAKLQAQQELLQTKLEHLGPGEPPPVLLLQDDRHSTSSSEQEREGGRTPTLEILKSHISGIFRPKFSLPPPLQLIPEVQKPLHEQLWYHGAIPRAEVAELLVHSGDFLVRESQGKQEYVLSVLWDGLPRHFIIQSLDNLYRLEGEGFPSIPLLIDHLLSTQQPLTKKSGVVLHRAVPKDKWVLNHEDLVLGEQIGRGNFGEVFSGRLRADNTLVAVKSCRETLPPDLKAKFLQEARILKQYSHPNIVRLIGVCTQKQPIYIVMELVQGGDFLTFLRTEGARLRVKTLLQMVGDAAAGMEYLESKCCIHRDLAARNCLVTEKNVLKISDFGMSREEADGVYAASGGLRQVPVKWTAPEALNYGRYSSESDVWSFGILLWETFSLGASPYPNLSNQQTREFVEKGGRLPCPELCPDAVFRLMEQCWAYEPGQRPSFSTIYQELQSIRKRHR
For experiment [5], the target named is Vascular endothelial growth factor receptor 1 (Homo sapiens) (UniProt P17948). The settings on record: at 1 µM.
Experiment [6] shares this target. The settings on record: at 10 µM.
The target in experiment [7] is Receptor-type tyrosine-protein kinase FLT3 (Homo sapiens) (UniProt P36888). The note with it: at 1 µM.
Receptor-type tyrosine-protein kinase FLT3 (Homo sapiens), sequence (P36888 whole entry): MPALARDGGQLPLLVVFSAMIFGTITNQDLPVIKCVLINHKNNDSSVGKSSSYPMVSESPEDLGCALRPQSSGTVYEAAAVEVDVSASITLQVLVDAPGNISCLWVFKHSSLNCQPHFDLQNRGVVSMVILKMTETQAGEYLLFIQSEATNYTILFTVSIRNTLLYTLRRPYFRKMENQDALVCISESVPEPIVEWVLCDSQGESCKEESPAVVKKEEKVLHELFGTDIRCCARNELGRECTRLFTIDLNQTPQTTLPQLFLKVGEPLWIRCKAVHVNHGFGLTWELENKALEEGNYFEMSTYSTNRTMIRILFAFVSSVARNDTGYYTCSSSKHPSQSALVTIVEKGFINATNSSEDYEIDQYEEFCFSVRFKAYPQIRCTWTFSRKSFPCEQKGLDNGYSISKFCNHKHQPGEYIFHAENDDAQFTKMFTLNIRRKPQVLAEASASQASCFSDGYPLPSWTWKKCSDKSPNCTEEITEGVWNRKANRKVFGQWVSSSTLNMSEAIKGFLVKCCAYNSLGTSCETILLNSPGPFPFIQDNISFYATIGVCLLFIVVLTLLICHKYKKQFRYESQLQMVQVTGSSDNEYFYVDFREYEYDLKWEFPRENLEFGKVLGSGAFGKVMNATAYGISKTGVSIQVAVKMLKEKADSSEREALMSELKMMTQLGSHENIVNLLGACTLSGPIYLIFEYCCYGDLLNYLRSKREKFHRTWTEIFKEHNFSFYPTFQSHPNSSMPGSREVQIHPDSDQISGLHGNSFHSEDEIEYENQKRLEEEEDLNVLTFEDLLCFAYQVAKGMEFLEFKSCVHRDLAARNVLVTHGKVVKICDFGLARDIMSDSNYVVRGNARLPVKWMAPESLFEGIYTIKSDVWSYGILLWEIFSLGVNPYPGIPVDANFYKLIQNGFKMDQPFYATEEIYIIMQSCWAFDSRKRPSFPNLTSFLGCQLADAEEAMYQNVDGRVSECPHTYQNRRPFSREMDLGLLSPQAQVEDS
For experiment [8] the target is unchanged. The note with it: at 10 µM.
The target in experiment [9] is Vascular endothelial growth factor receptor 3 (Homo sapiens) (UniProt P35916). The settings on record: at 1 µM.
Vascular endothelial growth factor receptor 3 (Homo sapiens), sequence (P35916 whole entry): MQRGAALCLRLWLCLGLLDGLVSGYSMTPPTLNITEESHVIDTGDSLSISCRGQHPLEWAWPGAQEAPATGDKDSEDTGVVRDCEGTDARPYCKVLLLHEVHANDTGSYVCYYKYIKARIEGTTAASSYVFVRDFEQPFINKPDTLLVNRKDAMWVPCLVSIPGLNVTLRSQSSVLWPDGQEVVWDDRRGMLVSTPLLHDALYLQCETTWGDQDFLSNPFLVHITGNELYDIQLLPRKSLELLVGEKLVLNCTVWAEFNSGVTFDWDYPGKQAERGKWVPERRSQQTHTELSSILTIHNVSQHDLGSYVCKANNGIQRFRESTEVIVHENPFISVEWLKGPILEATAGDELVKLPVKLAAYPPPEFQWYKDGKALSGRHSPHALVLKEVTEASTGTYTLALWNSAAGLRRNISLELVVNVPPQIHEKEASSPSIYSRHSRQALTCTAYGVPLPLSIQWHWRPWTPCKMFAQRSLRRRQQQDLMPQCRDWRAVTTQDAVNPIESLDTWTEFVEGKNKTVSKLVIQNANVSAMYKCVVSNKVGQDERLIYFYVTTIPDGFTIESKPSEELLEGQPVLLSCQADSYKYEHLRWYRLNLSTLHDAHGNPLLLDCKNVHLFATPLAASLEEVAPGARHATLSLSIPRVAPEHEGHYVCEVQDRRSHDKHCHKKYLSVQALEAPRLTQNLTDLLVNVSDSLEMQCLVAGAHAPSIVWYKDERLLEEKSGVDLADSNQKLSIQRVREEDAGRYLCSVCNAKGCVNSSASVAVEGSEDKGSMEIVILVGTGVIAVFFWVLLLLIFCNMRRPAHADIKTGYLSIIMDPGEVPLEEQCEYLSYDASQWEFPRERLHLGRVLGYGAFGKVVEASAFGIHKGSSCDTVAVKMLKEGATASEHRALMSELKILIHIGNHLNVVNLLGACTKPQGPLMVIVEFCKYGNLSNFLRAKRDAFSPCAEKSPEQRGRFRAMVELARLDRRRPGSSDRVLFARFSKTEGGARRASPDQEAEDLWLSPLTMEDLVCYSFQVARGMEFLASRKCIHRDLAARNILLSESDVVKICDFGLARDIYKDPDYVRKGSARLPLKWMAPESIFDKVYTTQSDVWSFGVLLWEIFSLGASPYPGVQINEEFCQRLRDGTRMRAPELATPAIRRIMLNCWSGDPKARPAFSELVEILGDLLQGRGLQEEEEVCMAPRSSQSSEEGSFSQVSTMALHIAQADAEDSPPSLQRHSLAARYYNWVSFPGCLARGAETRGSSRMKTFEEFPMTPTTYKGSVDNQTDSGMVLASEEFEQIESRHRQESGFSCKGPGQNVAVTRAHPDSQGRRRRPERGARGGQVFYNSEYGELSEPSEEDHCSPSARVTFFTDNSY
For experiment [10], the target named is Fibroblast growth factor receptor 2 (Homo sapiens) (UniProt P21802). The note with it: at 1 µM.
Fibroblast growth factor receptor 2 (Homo sapiens), sequence (P21802 22-821 limits assumed): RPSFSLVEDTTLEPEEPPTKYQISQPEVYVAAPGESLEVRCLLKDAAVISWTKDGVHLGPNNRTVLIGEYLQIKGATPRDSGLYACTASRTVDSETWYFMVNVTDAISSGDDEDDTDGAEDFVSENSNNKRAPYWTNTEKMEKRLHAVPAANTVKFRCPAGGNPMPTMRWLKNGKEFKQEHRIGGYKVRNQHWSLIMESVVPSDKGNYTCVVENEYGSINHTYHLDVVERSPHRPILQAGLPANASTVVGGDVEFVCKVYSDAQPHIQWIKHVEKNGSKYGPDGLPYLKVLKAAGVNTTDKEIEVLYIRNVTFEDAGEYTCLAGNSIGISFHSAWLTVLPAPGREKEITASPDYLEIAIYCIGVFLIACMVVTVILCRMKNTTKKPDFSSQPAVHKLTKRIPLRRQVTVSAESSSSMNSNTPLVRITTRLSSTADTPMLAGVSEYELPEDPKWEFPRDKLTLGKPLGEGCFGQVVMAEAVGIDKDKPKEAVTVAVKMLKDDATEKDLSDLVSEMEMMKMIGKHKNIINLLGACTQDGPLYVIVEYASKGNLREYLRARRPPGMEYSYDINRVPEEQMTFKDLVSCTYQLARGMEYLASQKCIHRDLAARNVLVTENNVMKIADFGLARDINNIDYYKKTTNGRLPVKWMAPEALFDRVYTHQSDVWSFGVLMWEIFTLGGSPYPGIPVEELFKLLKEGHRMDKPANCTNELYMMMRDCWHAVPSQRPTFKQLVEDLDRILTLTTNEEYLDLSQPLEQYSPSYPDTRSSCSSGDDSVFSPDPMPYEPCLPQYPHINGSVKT
Experiment [11] has the same target. The note with it: at 10 µM.
Experiment [12] deals with Fibroblast growth factor receptor 4 (Homo sapiens) (UniProt P22455). The note with it: at 1 µM.
Experiment [13] addresses Tyrosine-protein kinase Fer (Homo sapiens) (UniProt P16591). The note with it: at 1 µM.
The target of experiment [14] is Tyrosine-protein kinase Fes/Fps (Homo sapiens) (UniProt P07332). The settings on record: at 1 µM.
For experiment [15], the target named is Tyrosine-protein kinase Fgr (Homo sapiens) (UniProt P09769). The settings on record: at 1 µM.
The target is the same in experiment [16]. The settings on record: at 10 µM.
Experiment [17] deals with Fibroblast growth factor receptor 1 (Homo sapiens) (UniProt P11362). The settings on record: at 10 µM.
Fibroblast growth factor receptor 1 (Homo sapiens), sequence (P11362 22-822 limits assumed): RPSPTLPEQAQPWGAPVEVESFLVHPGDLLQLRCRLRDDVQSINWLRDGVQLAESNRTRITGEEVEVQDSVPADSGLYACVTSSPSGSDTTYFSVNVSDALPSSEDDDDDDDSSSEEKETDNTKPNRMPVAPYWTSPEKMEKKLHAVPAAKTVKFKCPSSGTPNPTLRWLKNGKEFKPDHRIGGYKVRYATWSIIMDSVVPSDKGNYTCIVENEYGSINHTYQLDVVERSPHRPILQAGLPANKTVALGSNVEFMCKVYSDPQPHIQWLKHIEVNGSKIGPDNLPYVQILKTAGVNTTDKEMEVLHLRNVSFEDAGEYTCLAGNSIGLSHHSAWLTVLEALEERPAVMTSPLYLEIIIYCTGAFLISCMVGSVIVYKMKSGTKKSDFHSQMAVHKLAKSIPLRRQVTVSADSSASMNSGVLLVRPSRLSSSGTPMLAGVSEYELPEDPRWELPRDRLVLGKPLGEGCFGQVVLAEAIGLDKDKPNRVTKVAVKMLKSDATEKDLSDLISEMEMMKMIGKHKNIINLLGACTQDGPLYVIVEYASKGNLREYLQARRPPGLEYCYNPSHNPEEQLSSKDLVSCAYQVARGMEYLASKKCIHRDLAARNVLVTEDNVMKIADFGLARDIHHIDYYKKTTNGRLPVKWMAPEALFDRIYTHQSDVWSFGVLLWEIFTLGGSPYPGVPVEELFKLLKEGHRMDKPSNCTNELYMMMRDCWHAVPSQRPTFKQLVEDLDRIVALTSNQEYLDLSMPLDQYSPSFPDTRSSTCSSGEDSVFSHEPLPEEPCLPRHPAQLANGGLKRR
The target is the same in experiment [18]. The note with it: at 1 µM.
Experiment [19] deals with Focal adhesion kinase 1 (Homo sapiens) (UniProt Q05397). The settings on record: at 10 µM.
The target in experiment [20] is Fibroblast growth factor receptor 4 (Homo sapiens) (UniProt P22455). The note with it: at 10 µM.

On to `COc1ccc(-c2cnc3c(-c4ccsc4)cnn3c2)cc1`, for which the residual activity in experiment [1] came to 93%; in experiment [2] it was 124%; in [3] it was 98%; in experiment [4] it was 82%; in experiment [5] it was 33%; in experiment [6], 48%. Moreover, the residual activity was found to be 53% in [7], 19% in experiment [8] and 21% in [9].

On to `Nc1ncnc2[nH]nc(Nc3ccc(F)cc3)c12`, for which the residual activity in [10] is 91%; in [11], 60%; in experiment [1], 113%; in experiment [12], 98%; in experiment [13], 98%; in experiment [3] it was 99%. In addition, the residual activity turned out to be 98% in [14]; 56% in experiment [15]; 18% in experiment [16]; 35% in experiment [6]; 114% in [7]; 94% in [8]. Further, the residual activity in [9] was 80%.

Consider `O=S(=O)(c1cccc2cnccc12)N1CCCNCC1`, for which the residual activity in experiment [17] is 81%.

In the case of `COc1ccc2c(c1)c(C1=C(c3c[nH]c4ccccc34)C(=O)NC1=O)cn2CCCN(C)C`, the residual activity in [18] was 38%; in experiment [17], 3%; in [10], 72%; in experiment [11] it was 18%; in experiment [1], 63%; in experiment [2] it was 13%. For the same compound, the residual activity is 120% in experiment [12]; 102% in [13]; 58% in experiment [3]; 96% in experiment [14]; 26% in [4]; 33% in experiment [16]. Also, the residual activity amounted to 2% in experiment [5]; 0% in [6]; 21% in experiment [7]; 0% in experiment [8]; 2% in experiment [9].

With `N#C/C(=C1/Nc2ccccc2S1)c1ccnc(NCCc2cccnc2)n1`, the residual activity in experiment [19] was determined as 60%; in experiment [10] it was 100%; in experiment [11], 45%; in experiment [12], 117%; in experiment [20], 67%; in experiment [13], 89%. Further, the residual activity in experiment [3] stood at 60%; in [14], 96%; in experiment [4] it was 73%; in [15] it was 81%; in [16], 44%; in experiment [5], 78%. Moreover, the residual activity in experiment [6] worked out at 33%; in experiment [9], 68%.

Turning to `N#Cc1c(NC(=O)c2cccc3ccccc23)sc2c1CCCC2`, the residual activity came to 128% in experiment [18]; 88% in experiment [17]; 89% in [13]; 97% in experiment [3]; 95% in experiment [4]; 99% in [15]. The residual activity in experiment [16] is 135%; in experiment [8], 77%; in [9] it was 92%.

For the compound `NC(=O)c1ccc(-c2nc(-c3ccc4c(c3)OCCO4)c(-c3ccccn3)[nH]2)cc1`, the residual activity was 117% in experiment [10]; 82% in experiment [11]; 122% in experiment [12]; 95% in experiment [20]; 82% in experiment [5]; 70% in experiment [6]. Besides, the residual activity in experiment [7] was determined as 64%; in experiment [8], 51%; in experiment [9] it was 79%.

Take `Fc1ccc(-c2nc3n(c2-c2ccncc2)CCS3)cc1`: the residual activity in experiment [18] is 137%; in [16], 97%; in experiment [7], 98%; in experiment [8], 82%; in experiment [9] it was 89%.

In the case of `Nc1n[nH]c2nc3ccccc3nc12`, the residual activity in experiment [19] stood at 83%; in [10] it was 122%; in experiment [11] it was 84%; in experiment [12], 120%; in experiment [13] it was 90%; in [3] it was 90%. Further, the residual activity in experiment [14] was found to be 95%; in experiment [4] it was 87%; in [15], 100%; in experiment [16], 87%; in experiment [5] it was 89%; in experiment [6] it was 66%. Moreover, the values for the residual activity in [7], in experiment [8] and in [9] were 70%, 45% and 79%, respectively.

On to `O=C(O)/C=C/c1cc(Br)c(Br)c(Br)c1Br`, for which the residual activity in [19] stood at 98%; in [11], 94%; in experiment [1], 103%; in [2], 99%; in [20] it was 96%; in [13], 97%. The residual activity in [3] turned out to be 107%; in [14] it was 97%; in experiment [4], 74%; in experiment [15], 104%; in [16] it was 103%; in experiment [5], 92%. Also, the residual activity in experiment [6] stood at 67%; in [7] it was 72%; in experiment [8], 27%; in [9] it was 79%.

Consider `Nc1nc(Nc2ccc(S(N)(=O)=O)cc2)nn1C(=O)c1c(F)cccc1F`, for which the residual activity was found to be 52% in [19]; 36% in [10]; 7% in experiment [11]; 29% in experiment [1]; 4% in experiment [2]; 99% in experiment [12]. Further, the residual activity is 66% in [20]; 101% in experiment [13]; 55% in experiment [3]; 63% in experiment [15]; 20% in experiment [16]; 18% in [5]. The residual activity amounted to 2% in [6], 5% in experiment [8] and 1% in experiment [9].

As for `CCOc1nc(NC(=O)Cc2cc(OC)ccc2OC)cc(N)c1C#N`, in experiment [10], the residual activity was 100%.

`COc1cc2nccc(Oc3ccc(NC(=O)Nc4cc(C)on4)c(Cl)c3)c2cc1OC`: the residual activity in [19] was 35%; in experiment [10] it was 25%; in [11], 5%; in experiment [2], 28%; in experiment [12], 76%; in [20] it was 31%. The residual activity was 78% in experiment [14]; 46% in experiment [4]; 8% in experiment [15]; 4% in [16]; -1% in experiment [9].

On to `O=C1NC(=O)C(c2cn(CCCO)c3ncccc23)=C1c1cnccn1`, for which the residual activity was found to be 80% in experiment [18]; 68% in experiment [17]; 91% in experiment [10]; 81% in experiment [11]; 89% in [13]; 94% in experiment [3]. For the same compound, the residual activity in [15] came to 95%; in experiment [16], 97%; in experiment [5] it was 41%; in [6], 46%; in experiment [7] it was 57%; in [8], 51%. In [9], the residual activity was found to be 28%.

For `COc1cc2ncnc(Nc3cccc(Cl)c3)c2cc1OC`, the residual activity in [17] amounted to 32%; in experiment [10] it was 101%; in [11], 66%; in experiment [1], 104%; in [2] it was 74%; in [13], 113%. Besides, the residual activity was 105% in experiment [3]; 119% in experiment [14]; 86% in experiment [4]; 52% in experiment [15]; 12% in [16]; 60% in [5]. The residual activity in experiment [6] was determined as 16%; in [7] it was 111%; in experiment [8] it was 52%; in [9] it was 47%.

As for `COc1cc2c(cc1OC)-c1n[nH]c(Nc3cccc(F)c3)c1C2`, the residual activity in experiment [1] was 111%; in experiment [2], 67%; in [12], 117%; in experiment [20] it was 101%; in experiment [13], 100%; in experiment [3], 82%. In addition, the residual activity in experiment [4] came out at 59%; in [15] it was 20%; in experiment [16], 4%; in [7], 47%; in experiment [8], 5%.

Turning to `CCN1/C(=C/C(C)=O)Sc2ccc(OC)cc21`, the residual activity worked out at 73% in experiment [16], 81% in [6], 64% in [7] and 39% in [8].

As to `CCCC(=O)Oc1ccc2[nH]c(C(=O)c3cc4ccccc4[nH]3)cc2c1`, the residual activity was 79% in experiment [19]; 97% in experiment [10]; 108% in experiment [11]; 125% in [12]; 86% in [20]; 107% in experiment [13]. Further, the residual activity in experiment [3] is 98%; in experiment [14], 104%; in experiment [4], 81%; in experiment [15], 97%; in experiment [16], 82%; in experiment [5], 83%. Also, the residual activity was 86% in experiment [6], 73% in [7], 50% in experiment [8] and 73% in experiment [9].

In the case of `O=C1Nc2ccccc2/C1=C\c1c(Cl)[nH]c2ccccc12`, the residual activity in experiment [19] turned out to be 85%; in experiment [10], 119%; in experiment [11], 79%; in [3] it was 67%; in [14], 99%; in [4] it was 78%. The residual activity stood at 64% in experiment [16], 38% in [6], 55% in experiment [8] and 64% in experiment [9].
